From ChEMBL document CHEMBL1157539, “Thousands of chemical starting points for antimalarial lead identification” (Nature, 2010) come the findings set out here.

What all share (assay type): functional
Assay [1] deals with Plasmodium falciparum. As to the kind of experiment: GSK_TCMDC: Inhibition of Plasmodium falciparum 3D7 in whole red blood cells, using parasite LDH activity as an index of growth. Test compounds present at 2uM.
Assay [2] deals with Plasmodium falciparum. As to the kind of experiment: GSK_TCMDC: Inhibition of Plasmodium falciparum Dd2 in whole red blood cells, using parasite LDH activity as an index of growth. Test compounds present at 2uM.
The next assay concerns HepG2. As to the kind of experiment: GSK_TCMDC: Percent inhibition of human HepG2 cell line. Test compounds present at 10uM.

As a reminder, the Inhibition is how much of the control response was suppressed. Low values mean a weak effect, high ones a strong effect.

Turning to `Cl.O=C(Nc1ccc(C(=O)Nc2ccc(C3=NCCN3)cc2)cc1)Nc1ccc(C2=NCCN2)cc1`, the Inhibition in the assay with Plasmodium falciparum [1] is given as 94%; in the assay on Plasmodium falciparum [2], 95%; in the assay on HepG2, 0%.

As to `CCOc1cc(Cc2cnc(N)nc2N)cc(OCC)c1O`, the Inhibition was 89% in the assay on Plasmodium falciparum [1], 0% with Plasmodium falciparum [2] and 6% in the assay on HepG2.

As to `CN1CCCC1CCNCc1ccc(-c2ccc(CNCCc3ccccc3)cn2)cc1.O=C(O)C(F)(F)F` (stereo not drawn), the values for the Inhibition in the assay on Plasmodium falciparum [1], with Plasmodium falciparum [2] and in the assay with HepG2 were 100%, 99% and 25%, respectively.

Take `COc1cc2c(cc1S(=O)(=O)c1ccc(NC(=O)c3ccc4ccccc4c3)cc1)CCN(C)CC2`: the Inhibition came to 99% with Plasmodium falciparum [1], 28% with Plasmodium falciparum [2] and 2% with HepG2.

In the case of `Fc1ccc2[nH]c(-c3cccc(-c4cccc(CNCCN5CCNCC5)c4)c3)nc2c1.O=C(O)C(F)(F)F`, the Inhibition is recorded as 94% in the assay on Plasmodium falciparum [1], 4% in the assay with Plasmodium falciparum [2] and 18% with HepG2.

In the case of `CC(C)C1CCc2nc(N)nc(N)c2C1.Cl` (stereo not drawn), the Inhibition with Plasmodium falciparum [1] was determined as 95%; with Plasmodium falciparum [2] it was 0%; with HepG2, 70%.

With `CN(N=Cc1ccccc1)C(=N)NCCCC#Cc1cccc(CN2CCCC2)c1`, the Inhibition was found to be 89% with Plasmodium falciparum [1], 3% in the assay with Plasmodium falciparum [2] and 16% with HepG2.

As for `Cc1cc(CNCCCCCNCc2ccc(Cl)cc2)ccc1O`, the figures for the Inhibition in the assay with Plasmodium falciparum [1], in the assay with Plasmodium falciparum [2] and with HepG2 were 98%, 0% and 12%, respectively.

In the case of `O=C(NCCN1CCCC1)c1cc(-c2ccc(Cl)c(O)c2)c(-c2ccncc2)o1`, the Inhibition in the assay with Plasmodium falciparum [1] amounted to 92%; in the assay with Plasmodium falciparum [2], 0%; in the assay with HepG2 it was 0%.

`Cc1cc(Nc2ncc(C#N)c(Nc3ccccc3C(N)=O)n2)ccc1N1CCN(C)CC1.Cl`: the Inhibition was 94% with Plasmodium falciparum [1], 94% in the assay on Plasmodium falciparum [2] and 99% with HepG2.

On to `CCN(CC)CCN(Cc1ccc(-c2ccc(C(F)(F)F)cc2)cc1)C(=O)Cn1cc(CCCCc2cccc(F)c2F)c(=O)c2ccccc21.O=C(O)C(O)C(O)C(=O)O`, for which the figures for the Inhibition in the assay with Plasmodium falciparum [1], with Plasmodium falciparum [2] and in the assay on HepG2 were 90%, 22% and 18%, respectively.

Consider `COc1ccccc1NC(=O)c1cc(C(=O)c2cc(Cl)ccc2O)cn(-c2ccccc2OC)c1=O`, for which the Inhibition with Plasmodium falciparum [1] is 92%; in the assay with Plasmodium falciparum [2] it was 31%; in the assay with HepG2, 9%.

For `O=C(NC1CC1)C1CCN(Cc2cc3ccccc3n2Cc2ccc(Cl)cc2)CC1`, the Inhibition with Plasmodium falciparum [1] was 95%; in the assay on Plasmodium falciparum [2] it was 96%; in the assay with HepG2, 16%.

Consider `CC1(C)N=C(N)N=C(N)N1c1ccc(I)cc1.Cl`, for which the Inhibition in the assay on Plasmodium falciparum [1] was 92%; in the assay on Plasmodium falciparum [2], 1%; in the assay on HepG2, 16%.

`Cc1cc(NCc2ccccc2)nc2cc(O)ccc12`: the Inhibition with Plasmodium falciparum [1] was 98%; in the assay on Plasmodium falciparum [2], 80%; in the assay with HepG2, 0%.

On to `CCCCCN1CCCC1CNS(=O)(=O)c1ccc(C(=O)Nc2cccc(C(F)(F)F)c2)cc1.O=C(O)C(F)(F)F` (stereo not drawn), for which the Inhibition in the assay on Plasmodium falciparum [1] is given as 95%; in the assay with Plasmodium falciparum [2], 0%; with HepG2, 16%.

Regarding `Cc1ccc(Oc2ccc(CNc3nc(Nc4cccc(F)c4)nc(Nc4cccc(F)c4)n3)cc2)cc1`, the Inhibition in the assay with Plasmodium falciparum [1] stood at 86%; in the assay with Plasmodium falciparum [2], 0%; in the assay on HepG2, 0%.

On to `COc1ccc(NC(=O)NC2CCN(CCCOc3ccnc4cc(Cl)ccc34)C2)cc1OC` (stereo not drawn), for which the Inhibition in the assay with Plasmodium falciparum [1] was found to be 90%; in the assay with Plasmodium falciparum [2], 16%; in the assay on HepG2 it was 6%.

As to `O=C(Nc1ccc(F)cc1)c1cnc(N2CCN(c3ccncc3)CC2)c(Cl)c1.O=C(O)C(F)(F)F`, the Inhibition in the assay with Plasmodium falciparum [1] worked out at 100%; in the assay with Plasmodium falciparum [2], 81%; with HepG2 it was 41%.

Take `O=[N+]([O-])c1ccc2nc(Nc3cccc(C(F)(F)F)c3)c(Nc3cccc(C(F)(F)F)c3)nc2c1`: the Inhibition in the assay on Plasmodium falciparum [1] was found to be 100%; with Plasmodium falciparum [2], 99%; in the assay with HepG2, 0%.

For the molecule `CC(C)C1C(O)=C(c2ccc3ccccc3c2)C(=O)N1CC1CCCCC1` (stereo not drawn), the Inhibition in the assay on Plasmodium falciparum [1] stood at 84%; with Plasmodium falciparum [2], 43%; in the assay on HepG2 it was 11%.

Consider `CN1CCN(CCCN(Cc2ccc(-c3cccc(CNCc4ccc5c(c4)OCO5)c3)cc2)C(=O)Nc2ccccc2)CC1.O=C(O)C(F)(F)F`, for which the Inhibition was found to be 100% with Plasmodium falciparum [1], 87% in the assay with Plasmodium falciparum [2] and 51% with HepG2.

As for `COc1ccc(CNCCc2cccs2)cc1-c1ccc(S(=O)(=O)NCCN2CCCC2)s1.O=C(O)C(F)(F)F`, the Inhibition was 99% with Plasmodium falciparum [1], 21% with Plasmodium falciparum [2] and 41% in the assay with HepG2.

Regarding `COc1ccc2nccc([C@@H](O)CN3CCC(NCc4cc5sccc5nc4C(F)(F)F)CC3)c2c1.O=C(O)C(=O)O`, the Inhibition in the assay on Plasmodium falciparum [1] is recorded as 89%; in the assay with Plasmodium falciparum [2] it was 67%; with HepG2, 22%.

As for `CCOC(=O)C(C(=O)OCC)c1nc(C)ns1`, the Inhibition came to 99% with Plasmodium falciparum [1], 0% in the assay with Plasmodium falciparum [2] and 10% in the assay on HepG2.

Turning to `Cl.NOCCCCOc1ccccc1`, the Inhibition with Plasmodium falciparum [1] is listed as 99%; with Plasmodium falciparum [2], 2%; in the assay with HepG2, 12%.

As for `CCn1c(-c2nonc2N)nc2c(-c3cccc(NC(=O)Nc4cccc(OC)c4)c3)ncc(OCCCN)c21.O=C(O)C(F)(F)F`, the figures for the Inhibition with Plasmodium falciparum [1], in the assay on Plasmodium falciparum [2] and with HepG2 were 92%, 69% and 1%, respectively.

Take `COc1ccc(-c2ccc(CNCc3ccsc3)cc2)cc1S(=O)(=O)NCCN1CCCC1.O=C(O)C(F)(F)F`: the Inhibition is reported as 94% in the assay with Plasmodium falciparum [1], 30% in the assay on Plasmodium falciparum [2] and 22% in the assay with HepG2.

As for `CC1CN(c2cc(=O)n(Cc3ccc(NC(=O)Nc4ccc(-c5ccccc5)cc4)cc3)cn2)CC(C)N1.O=C(O)C(F)(F)F` (stereo not drawn), the Inhibition is on record as 87% with Plasmodium falciparum [1], 20% in the assay with Plasmodium falciparum [2] and 0% in the assay on HepG2.

Turning to `CN1CCC(N2CCN(Cc3cccc(-c4ccc(-c5nc6ccccc6[nH]5)cc4)c3)CC2)CC1.O=C(O)C(F)(F)F`, the results for the Inhibition with Plasmodium falciparum [1], in the assay on Plasmodium falciparum [2] and in the assay on HepG2 were 100%, 99% and 56%, respectively.

Turning to `CNCCNCc1cccc(-c2cccc(-c3nc4cccc(C)c4[nH]3)c2)c1.O=C(O)C(F)(F)F`, the figures for the Inhibition in the assay with Plasmodium falciparum [1], with Plasmodium falciparum [2] and with HepG2 were 98%, 9% and 6%, respectively.
